In publication PMC10163288:
A selection follows. No count for the full screen is at hand.

B1: il10ra_site1_normal_mot_HHH_b1_04514_000000156_0001_1_18_H_._HHH_b1_03241_0001_0000100007_0000001_0 (protein)
chain: SSSSYEEVKELIEEIIELAREGNPEEAEKVLRELERLAEELNNPAIRFVVRLLEEVIERQSSSSS
B2: il10ra_site1_sap_15_mot_HHH_b2_02354_af2_000000157_0001_40_56_H_._HHH_b1_07270_0001_0000500051_0000001_1_0001 (protein)
chain: SSSSSEQERAALRFAKWLIEIIEETGNPSARRSLEVMLWLLERINSEEAEELLKEAEELLSSSSS
B3: il10ra_site1_normal_mot_39ab2cb694c8b9c1dc7e65c0d672c93e_0001_000000036_0001_53_65_H_._HHH_b1_05574_0001_0000300023_0000001_0 (protein)
chain: SSSSSEEERIEELIEEAKELLERGNPEEALELVLEALRLAYQNRNAELLQELWRLAKEIASSSSS
B4: il10ra_site1_normal_mot_HHH_b2_05548_000000224_0001_41_54_H_._HHH_b1_07835_0001_0000100002_0000002_0_af2pred_0001 (protein)
chain: SSSSSDEEVEQLLEEAERLLKEGNPEEAAKVVAKAAELALELGNVELIKLVVELLRLIANSSSSS
B5: il10ra_site1_normal_mot_HHH_b1_00999_000000080_0001_41_55_H_._HHH_b1_01870_0001_0000600018_0000001_0 (protein)
chain: SSSSSSSEEEVEELLEEAKEIDDPREAARVLQEATHIALRNQNPELLRLVWEVVKRLGSSSSSSS
B6: il10ra_site1_normal_mot_HHH_b2_04945_000000076_0001_1_19_H_._HHH_b2_05056_0001_0000400022_0000001_0 (protein)
chain: SSSSTDELFEEVRRIIEEAVRLYREGNPEEARRLVEEALELAEENNNFALVFALEHLLRDLSSSS
B7: il10ra_site1_normal_mot_HHH_b2_07144_000000289_0001_1_18_H_._HHH_b2_04284_0001_0000200013_0000001_1 (protein)
chain: SSSSSENHRAYELSREAAELLRQGNEEEAREVLEEVKEIAEEANNPILEFAARAIEKAVNSSSSS
B8: il10ra_site1_normal_mot_HHH_b2_01032_000000296_0001_1_18_H_._HHH_b1_04384_af2_0001_0000600026_0000001_1 (protein)
chain: SSSSSDEEEELLELSRQAFELALRGNPEEAREVLEEAERLARELGDERLLRLVEELLQALSSSSS
B9: il10ra_site1_sap_16_mot_HHH_b2_00093_af2_000000025_0001_40_54_H_._HHH_b1_03751_0001_0001000047_0000001_0_0001_af2pred_0001 (protein)
chain: SSSSSEEERFYQLLLEALRLARRLNDEEVEEELRELLEEYKQKGDPRVEERIEELLKELRSSSSS
B10: il10ra_site1_sap_29_mot_HHH_b2_02354_af2_000000157_0001_40_56_H_._ems_3hM_2942_af2_0001_0000100002_0000002_1_0001_af2pred_0001 (protein)
chain: SSSSTAEEDVRLAIAAAELALKAGDPEKARRALEIAKLIARQGNNPELEEELEELEEEINSSSSS
B11: il10ra_site1_normal_mot_HHH_b2_00479_000000091_0001_1_12_H_._HHH_b2_03388_af2_0001_0000400024_0000002_0 (protein)
chain: SSSSTEENDEVYKLIREALELMARGNPEEARKVLEEAEEILEELNNRVLLFNVRFLLRELGSSSS
B12: il10ra_site1_normal_mot_HHH_b1_05056_000000217_0001_1_20_H_._HHH_b2_04661_af2_0001_0000500034_0000002_0 (protein)
chain: SSSSDEEELEELLEKLEELAEKGDRERFLELVLRLSELIFRLGDKEALQRLWELVREFLRRSSSS
B13: il10ra_site1_normal_mot_HHH_b2_02337_000000026_0001_38_52_H_._HHH_b2_04776_0001_0000200023_0000003_0 (protein)
chain: SSSSSSEEEEEIEELLEQLERAKSDEEISEVALRLVRLIWELNNQELLQRLWEIVKRLASSSSSS
B14: il10ra_site1_normal_mot_HHH_b2_04274_000000146_0001_1_19_H_._5a9ba470ffdefe7bbe7d066b6a6aec3b_0001_af2_0001_0000200013_0000001_1_af2pred_0001 (protein)
chain: NELVKAIRLLLQRFADDPEVLRVLRRILKLSLEDPEEAVELLLELAEKLGDPEVEELAREVERRR
B15: il10ra_site1_sap_16_mot_HHH_b2_08144_af2_000000046_0001_38_52_H_._HHH_b2_08331_0001_0000200020_0000002_0_0001 (protein)
chain: SSSSNAAEYLVRQALRAARLAKENNDPELVKRALEIAERIAENANDPELKELVEEVEEELESSSS
B16: il10ra_site1_normal_mot_HHH_b1_05326_000000242_0001_1_20_H_._HHH_b2_08124_0001_0000100011_0000002_0 (protein)
chain: SSSSSSDEFLRLLRRIFRLLLRGNPEEAQELLEELEELAEELNDPAARRAVEILKEAASSSSSSS
B17: il10ra_site1_normal_mot_HHH_b1_02809_af2_000000277_0001_40_57_H_._HHH_b2_07682_0001_0000300022_0000001_0_af2pred_0001 (protein)
chain: SSSSSRDEEAVRRALRLAKWLREAGDEEAVRKYLKAAKILAKRIGDPELEELVERVEEHLSSSSS
B18: il10ra_site1_normal_mot_HHH_b2_00273_000000062_0001_23_39_H_._HHH_b2_06821_0001_0000300032_0000001_0 (protein)
chain: SSSSEIEEFIEEVEERVRELVERGDTEEALQLLWEAAKLVAENNDEEALRILMELLRLVFRSSSS
B19: il10ra_site1_normal_mot_HHH_b2_01235_000000294_0001_1_18_H_._HHH_b1_05611_0001_0000600040_0000001_0_af2pred_0001 (protein)
chain: SSSSDVTERVLELLREALKLLKDGNPEEAREVLEEAEELAEEGNDELLRHLIEFAQEEIDSSSSS
B20: il10ra_site1_sap_16_mot_HHH_b2_03220_af2_000000223_0001_23_40_H_._HHH_b1_06161_af2_0001_0000300008_0000002_0_0001 (protein)
chain: SSSSSSDEEAAELIREISKVLAEGDRERVEELLEELEKLAEELGDPAARIYVEFVKQLLSSSSSS
B21: il10ra_site1_sap_21_mot_HHH_b1_05357_000000034_0001_23_39_H_._HHH_b2_05349_0001_0000600054_0000001_0_0001_af2pred_0001 (protein)
chain: SSSSNREQRVAELLARALRAAAEGNPEEAERLLEEARELAEELNDEELERAIEILKRYVERSSSS
B22: il10ra_site1_sap_23_mot_0eddeacbb14b769e73e254714f31e2f9_0001_af2_000000127_0001_37_51_H_._HHH_b1_00538_0001_0000500024_0000001_0_0001 (protein)
chain: SSSSSEEEEKAKELIELLEELAKEGDPEEFNRVALEAVRLVLELGDAELLRELWELFKSVSSSSS
B23: il10ra_site1_normal_mot_HHH_b1_08477_000000091_0001_40_57_H_._HHH_b1_03479_0001_0000200016_0000001_0 (protein)
chain: SSSSSEEEERVRQALRFAEALYKSGNPEAAESLLRVLVQSLRRLGNEELVELVEQVLEELNSSSS
B24: il10ra_site1_normal_mot_8756ee2cf497b5429c717dfc0c0bcfd6_0001_000000186_0001_1_13_H_._HHH_b2_04770_af2_0001_0000400016_0000001_0_af2pred_0001 (protein)
chain: SSSSSSDEELKRVQELIRRAAKITDEEELREVLEEAKELAEELGNEILRVIVEFLLELMTSSSSS
B25: il10ra_site1_sap_15_mot_HHH_b2_04646_000000019_0001_1_20_H_._HHH_b1_08112_af2_0001_0000300009_0000001_0_0001 (protein)
chain: SSSSDVEEEVEELLEQAEELARRGNPEEAYKLLKEAAELASEANDPELQRLVVEVSRRVIGSSSS
B26: il10ra_site1_sap_24_mot_HHH_b1_04771_000000013_0001_40_56_H_._HHH_b2_02918_af2_0001_0000100007_0000001_0_0001 (protein)
chain: SSSSDDEERVKQAIRFARWLLENGDKEAAKRIVEAAQDIARKGGNEELVQELEELEEEIKSSSSS
B27: il10ra_site1_sap_20_mot_HHH_b1_04573_000000273_0001_43_57_H_._HHH_b2_07679_0001_0000100005_0000002_0_0001 (protein)
chain: SSSSSDENEEIYRLLREAAEALANGNPEEAREIVEQAVELAEEANSQVLLFNAEYLLRQINSSSS
B28: il10ra_site1_sap_24_mot_HHH_b1_00999_000000080_0001_41_55_H_._HHH_b1_05694_af2_0001_0000300017_0000001_0_0001_af2pred_dldesign_0_af2pred (protein)
chain: SSSSDPQRVVELIHEANRLVDEGRLDEAERLLEEALRLARAADDAELAAAVEKALAFVRSLSSSS
B29: il10ra_site1_normal_mot_HHH_b1_00999_000000080_0001_41_55_H_._HHH_b1_02815_0001_0000700030_0000002_0 (protein)
chain: SSSSDEEEERSKELLEELEELLRRGDQHRFLRLLQHIVRFAFEVSDEELLHEVWRLAREFGSSSS
B30: il10ra_site1_normal_mot_HHH_b1_05357_000000034_0001_23_39_H_._HHH_b2_00878_af2_0001_0000100001_0000001_0_af2pred_0001 (protein)
chain: SSSSSSDLEEEVEKLLEEAEKIEDQLRLAYVLTRAYAVANRLNDPELRELIREVAKKLSSSSSSS
B31: il10ra_site1_normal_mot_0cd074c2d6d3de76f1399c5a775575d2_0001_1_af2_000000000_0001_16_30_H_._a6da520ff4a02840130205282d0b8d49_0001_0001_0000200007_0000001_0_af2 … (protein)
chain: SREQAILYAAIVASGGDEDRIEHLLEIYYEFTGDPAVKEVLERLRAAKAAGIPAEELLKQLEAEN
B32: il10ra_site1_sap_20_mot_HHH_b1_01886_000000262_0001_1_18_H_._HHH_b1_05552_af2_0001_0000500031_0000001_0_0001_af2pred_dldesign_0_af2pred (protein)
chain: SSSSSDLAAVLAEAEALFARSKTVSPEEKEVILQRIVDLALKHENLEVAKLANELLKELSSSSSS
B33: il10ra_site1_sap_25_mot_2c1a291787c6f40772924d4e9068d803_0001_af2_000000187_0001_34_48_H_._HHH_b2_07308_af2_0001_0000400007_0000002_0_0001_af2pred_0001 (protein)
chain: SSSSSTREEVIKRVIELLREARRIEDPEEREEVLEEAHRLAEEGNNELLKFIVESLERKLSSSSS
B34: il10ra_site1_sap_16_mot_HHH_b2_06643_000000103_0001_1_18_H_._HHH_b2_07694_0001_0000100008_0000001_0_0001_af2pred_0001 (protein)
chain: SSSSSSEEEELAELALRLLVEALQHGDPELREEIKELIEEAEKVGDERVVRLLRAALRALSSSSS
B35: il10ra_site1_normal_mot_8756ee2cf497b5429c717dfc0c0bcfd6_0001_000000186_0001_1_13_H_._HHH_b2_05079_af2_0001_0000100002_0000002_1_af2pred_dldesign_0_af2pred (protein)
chain: SSSSSSELEELKNLIKEIAELLYEGKPEEARELLEKAEELAKKLGNKTALATLDYLRRQIESSSS
B36: il10ra_site1_sap_25_mot_HHH_b2_05323_000000159_0001_1_18_H_._HHH_b1_08298_af2_0001_0000500034_0000001_0_0001 (protein)
chain: SSSSDEELQEAFELLREAVEALLDGNPEEAEKLLEEARKLAEEAGNRLLRWQIEWLLEKVRSSSS
B37: il10ra_site1_normal_mot_HHH_b2_00441_000000147_0001_1_18_H_._HHH_b1_04947_af2_0001_0000200007_0000001_0_af2pred_0001 (protein)
chain: SSSSDEYLKKAIRALFRAIKRAIELGDEEVVRLALKDLRFLAREHNDEEAEELLKELEELLSSSS

target: il10ra, Q13651; assay: yeast display titration
Sequence (Q13651 whole entry): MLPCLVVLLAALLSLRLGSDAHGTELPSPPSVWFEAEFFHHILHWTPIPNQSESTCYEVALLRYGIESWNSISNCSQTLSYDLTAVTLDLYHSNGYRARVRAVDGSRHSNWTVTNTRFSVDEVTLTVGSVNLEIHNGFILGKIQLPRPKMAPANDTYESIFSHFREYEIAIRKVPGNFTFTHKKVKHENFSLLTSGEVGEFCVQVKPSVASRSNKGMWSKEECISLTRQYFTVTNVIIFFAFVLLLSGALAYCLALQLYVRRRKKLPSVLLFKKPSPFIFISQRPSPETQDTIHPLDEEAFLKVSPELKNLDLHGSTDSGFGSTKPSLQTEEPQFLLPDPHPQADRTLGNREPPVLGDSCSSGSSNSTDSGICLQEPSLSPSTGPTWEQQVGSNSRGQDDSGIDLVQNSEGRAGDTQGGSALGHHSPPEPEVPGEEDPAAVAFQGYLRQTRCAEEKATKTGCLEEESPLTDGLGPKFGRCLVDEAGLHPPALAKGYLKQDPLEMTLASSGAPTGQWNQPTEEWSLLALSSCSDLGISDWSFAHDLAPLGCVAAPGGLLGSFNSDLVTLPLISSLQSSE

Apparent Kd, inactive:
B1 > 0.786 µM, B2 no binding seen, B3 no binding seen, B4 no binding seen, B5 no binding seen, B6 no binding seen, B7 no binding seen, B8 no binding seen, B9 no binding seen, B10 > 1.5 µM, B11 no binding seen, B12 no binding seen, B13 no binding seen, B14 no binding seen, B15 no binding seen, B16 no binding seen, B17 no binding seen, B18 no binding seen, B19 no binding seen, B20 no binding seen, B21 no binding seen, B22 no binding seen, B23 no binding seen, B24 no binding seen, B25 no binding seen, B26 no binding seen, B27 no binding seen, B28 no binding seen, B29 no binding seen, B30 no binding seen, B31 no binding seen, B32 no binding seen, B33 no binding seen, B34 no binding seen, B35 no binding seen, B36 no binding seen, B37 no binding seen
